Experimental data from publication PMC4552634, “A New Set of Chemical Starting Points with Plasmodium falciparum Transmission-Blocking Potential for Antimalarial Drug Discovery” (PLoS ONE, 2015).
Out of some 13,000 compounds screened, about 3,200 (25%) showed an effect of 50% or more. The list shows a part of the results.

These compounds were tested on P. falciparum stage V gametocytes. Details: 48 h, 5 µM; inhibitor.
Parameters: BacTiter-Glo ATP luminescence viability of purified stage V gametocytes in 384-well plates, per cent inhibition versus DMSO

SMILES | % Inhibition
COc1c(C2CCN(CCCCNC(=O)c3ccc(-c4ccc(C#N)cc4)cc3)CC2)cc(Cl)c2c1CCCC2 [TCMDC-135288] | -31.75%
CC[C@H](C)CNC(=O)c1ccnc(-c2ccc(CNC3Cc4ccccc4C3)cc2)c1 [TCMDC-134253] | 2.834%
Cn1cncc1C(=O)Nc1cccc(-c2ccc(-c3nc4ccc(F)cc4[nH]3)cc2)c1 [TCMDC-137059] | -26.92%
Cc1ccccc1NC(=O)C1CSCN1C(=O)OCc1ccccc1 (stereo not drawn) [TCMDC-125742] | -21.88%
COc1cccc(CN2CCC(N3CCc4cc(NC(=O)c5cc(C)on5)ccc43)C2)c1OC (stereo not shown) [TCMDC-135077] | 7.17%
CCNc1cc(C(=O)N[C@@H](Cc2ccccc2)[C@H](O)CNC2(CC)CCCCC2)cc(N2CCCCS2(=O)=O)c1 [TCMDC-135209] | 82.14%
CC(C)Cn1ncc2c3c(N)nc(N)nc3ccc21 [TCMDC-137970] | 3.163%
Cc1cc(N/N=C/c2ccccc2[N+](=O)[O-])c2ccccc2n1 [TCMDC-123978] | -75.07%
CC(Oc1ccc(Cl)cc1)C(=O)N(C)C1CCN(CCCCCNC(=O)/C=C/c2ccc(Cl)c(Cl)c2)CC1 (stereo not shown) [TCMDC-139989] | -40.26%
CC(C)=CCN1CCC(C(=O)Nc2ccc(-c3nc4ccccc4[nH]3)cc2)CC1 [TCMDC-124613] | -52.31%
CC(C)CCNC(=O)c1cc(C(=O)c2cc(F)ccc2O)cn(CCC(C)C)c1=O [TCMDC-124499] | 0.8137%
CCN(CCCN1CCCCC1)c1cc(C)nc(Nc2cc(Cl)ccc2C)n1 [TCMDC-132446] | 50.43%
CC(CCCCCC(=O)Nc1ccc(CC(C)NCCc2cccc(Cl)c2)cc1)NCCc1cccc(Cl)c1 (stereo not shown) [TCMDC-139800] | 109.3%
COc1cc(C(=O)NCCCN2CCN(c3cccc(Cl)c3)CC2)ccc1-c1nc2cc(Cl)c(F)cc2[nH]1 [TCMDC-140095] | -11.24%
Clc1ccc(-c2cc(-c3csc(Nc4ccncc4)n3)on2)cc1 [TCMDC-135160] | -12.1%
COc1ccc(CCNCc2ccc3nc(N)c(C)cc3c2)cc1 [TCMDC-138098] | 30.17%
